Activity calls are given as the source filed them. Unless noted, how the calls were made is not given here.
What was measured:
[1] = system: XIP peptide (Xip251-270) binding; test: small-molecule binders of XIP peptide, primary screen, biochemical, small-molecule microarray, fluorescence 635/667 nm, 0.1 µg/mL protein (AID 1182); conditions: fluorescent protein binding, 635 nm, higher = more signal, called active from +8 up or from −8 down
XIP peptide (Xip251-270) = test: small-molecule binders of XIP peptide, primary screen, biochemical, small-molecule microarray, fluorescence 635/667 nm, 0.5 µg/mL protein (AID 1183); conditions: small-molecule microarray binding, fluorescence 635 nm; higher = more signal
[2] = Plasmodium falciparum growth inhibition, primary screen, strain 3D7, DAPI fluorescence, 100 nL (AID 1184);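 further: parasites grown inside human red blood cells in medium with human serum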; conditions: P. falciparum 3D7 growth, 3 d, higher = more signal
[3] = target: Homeobox protein Hox-A13 (Mus musculus) (UniProt Q62424); test: inhibitors of HoxA13-DNA binding, primary screen, biochemical, fluorescence polarization, labeled oligonucleotide (AID 1185); conditions: 15 min, higher = more signal, called active from +8 up or from −8 down
Chain of Homeobox protein Hox-A13 (Mus musculus) (Q62424 whole entry, looked up): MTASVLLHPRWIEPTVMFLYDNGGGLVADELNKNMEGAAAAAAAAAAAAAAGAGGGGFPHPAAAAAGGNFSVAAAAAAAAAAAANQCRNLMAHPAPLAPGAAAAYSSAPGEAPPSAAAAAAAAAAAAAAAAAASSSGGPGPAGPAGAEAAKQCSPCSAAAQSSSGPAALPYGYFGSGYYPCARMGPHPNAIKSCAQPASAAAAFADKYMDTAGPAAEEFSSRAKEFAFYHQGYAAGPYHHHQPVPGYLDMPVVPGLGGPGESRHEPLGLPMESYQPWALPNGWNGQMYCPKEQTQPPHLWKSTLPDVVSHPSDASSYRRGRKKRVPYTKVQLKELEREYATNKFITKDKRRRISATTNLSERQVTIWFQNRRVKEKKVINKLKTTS

[4] = inhibitors of hydroxyurea-induced Chk1 phosphorylation, primary screen, imaging, HeLa, phospho-Chk1 antibody, percent positive cells (AID 1186); conditions: hydroxyurea-induced phospho-Chk1 immunofluorescence imaging, higher = more signal
[5] = inhibitors of hydroxyurea-induced Chk1 phosphorylation, primary screen, imaging, HeLa, phospho-Chk1 nuclear intensity (AID 1187); conditions: hydroxyurea-induced phospho-Chk1 immunofluorescence imaging, higher = more signal

Compound	composite z-score [1]	composite z-score (XIP peptide (Xip251-270))	z-score [2]	z-score [3]	z-score [4]	z-score [5]
CCCCCCc1nc(-c2cc(C)c(OC)c(C)c2)cc2c1[Si](C(C)C)(C(C)C)OC2	-0.267 (inactive)	-0.191	-2.34	-0.772 (inactive)	-0.157 (inactive)	-0.188 (inactive)
C=CCNC(=O)[C@@H]1[C@H]2C(=O)O[C@H](c3ccccc3)[C@H](c3ccccc3)N2[C@H](c2ccccc2OCCO)[C@@]12C(=O)N(C(=O)OCCOC)c1ccccc12	3.44 (inactive)	0.737	-1.16	-4.27 (inactive)	0.115 (inactive)	0.494 (inactive)
CCOC(=O)C[C@H]1[C@H](OC(=O)c2ccc(-c3ccccc3)cc2)[C@@H](NC(=O)Cc2ccc(OC)cc2)c2cc(OCCCO)ccc2N1C(=O)c1ccccc1	-0.243 (inactive)	-0.464	-0.791	-2.14 (inactive)	0.2 (inactive)	0.106 (inactive)
COCCOC(=O)N1C(=O)[C@@]2(c3cc(C#CCC(C(=O)OC)C(=O)OC)ccc31)[C@H](C(=O)N1CCN(c3ncccn3)CC1)[C@H]1C(=O)O[C@H](c3ccccc3)[C@H](c3ccccc3)N1[C@@H]2c1ccccc1OCCO	0.171 (inactive)	0.679	-2.03	-0.504 (inactive)	0.0845 (inactive)	0.176 (inactive)
C=CCNC(=O)[C@@H]1[C@H]2C(=O)O[C@H](c3ccccc3)[C@H](c3ccccc3)N2[C@H](c2ccc(O)cc2)[C@@]12C(=O)Nc1ccc(C#CCNC(N)=O)cc12	0.33 (inactive)	0.0915	-0.1	-3.36 (inactive)	-0.0873 (inactive)	-0.0078 (inactive)
O=C1C2C=CC(C(O)c3cccc4ccccc34)N(Nc3ccccc3F)C2C(=O)N1c1ccccc1 (configuration not stated)	1.09 (inactive)	0.871	0.71	-3.52 (inactive)	0.228 (inactive)	0.807 (inactive)
COc1ccc(CCNC(=O)[C@@]2(C)c3ccccc3C(=O)N(C(C)C)[C@H]2c2ccc(CO)cc2)cc1	-0.15 (inactive)	0.388	-0.57	-2.77 (inactive)	0.0394 (inactive)	-0.33 (inactive)
CCC(CC)C(O)C1C=CC2C(=O)NC(=O)C2N1Nc1ccc(Cl)cc1Cl (configuration not stated)	0.625 (inactive)	0.587	-0.225	-4.8 (inactive)	0.724 (inactive)	0.786 (inactive)
CCOC(=O)C[C@H]1[C@H](OC(=O)c2cc3ccccc3oc2=O)[C@@H](NC(=O)c2ccccc2)c2cc(OCCCO)ccc2N1C(=O)c1ccc2ccccc2n1	-0.0302 (inactive)	0.503	-0.566	-3.63 (inactive)	0.091 (inactive)	0.0741 (inactive)
COCCOC(=O)N1C(=O)[C@@]2(c3cc(C#Cc4ccc(OC)cc4)ccc31)[C@H](c1ccc(OCCO)cc1)N1[C@H](c3ccccc3)[C@H](c3ccccc3)OC(=O)[C@H]1[C@@H]2C(=O)N1CCN(c2ncccn2)CC1	0.0039 (inactive)	0.695	-1.84	0.99 (inactive)	0.13 (inactive)	0.436 (inactive)
COc1ccc([Si](C)(C)[C@@H]2[C@@H](CCO)O[C@]3(C(=O)N(Cc4ccc(N(C=O)c5ccccc5)cc4)c4ccccc43)[C@H]2C)cc1	-0.0075 (inactive)	-0.0404	-2.7	-1.54 (inactive)	-1.27 (inactive)	-1.31 (inactive)
CN(C)CCCCCCNC(=O)[C@H]1C[C@H]2C(=O)N[C@@H](CCCCN)C(=O)N2[C@H]1c1cccc(OCCO)c1	0.867 (inactive)	0.727	1.05	-2.01 (inactive)	-0.198 (inactive)	-0.0886 (inactive)

— PubChem BioAssay
